# Screens from PubChem BioAssay.
# HCV inh: HCV inhibition; Potency, µM (titrated, usually from 41.8 µM), without a hit: top-dose activity change, negative = inhibition, usual class: inhibitors; Huh7.5.1 HCVcc-Cre infection, luciferase reporter, 44 h; 3.4% of 340,000 active; also: potency is read from the fitted curve at half-maximal effect
#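 Infectious HCV cell culture screen: compound-treated cells (1,000/well, pre-plated 4 h) are infected with HCVcc-Cre at roughly 0.5 moi and grown 44 h. Infection is quantified by luciferase signal after 15 min substrate incubation at room temperature.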
# LASV entry inh: blocks Lassa virus binding to or entry into cells | Lassa virus pseudotype entry inhibition, cell reporter | Potency, µM (doses to about 37.9 µM), for the others: at the highest dose activity change, negative = inhibition, usual class: inhibitors | 1.2% of 300,000 active; calls by dose curve; tested in HEK293 cells; also: potency is read from the fitted curve at half-maximal effect; nearly all actives have a fitted effect of over 50% in size
# Pf growth 96h: inhibits malaria parasite growth, 96 h | P. falciparum luciferase reporter growth, 96 h | Potency, µM (titrated, usually from 28.7 µM), for the others: at the highest dose activity change, negative = inhibition, most hits filed as inhibitors | 6.9% of 320,000 active | AID 504834; also: potency is read from the fitted curve at half-maximal effect
#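 Plates of compound plus infected erythrocytes (2% hematocrit, 0.05% parasitemia final) incubate 96 hours, 37 C, 5% CO2. Detection reagent added; reduced luminescence from the parasites' luciferase reporter flags inhibition.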
# Pf growth 48h: inhibits P. falciparum growth in the first generation, 48 h | Potency, µM (titrated, usually from 28.7 µM), for the others: at the highest dose activity change, negative = inhibition, hits mostly inhibitors | 5.9% of 310,000 active | P. falciparum luciferase growth in erythrocytes, 48 h; also: potency is read from the fitted curve at half-maximal effect
#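 Luminescence readout; reporter = integrated firefly luciferase in P. falciparum. RBC culture at 2% hematocrit, 0.1% parasitemia final, 37 C/5% CO2; decreased signal taken as growth inhibition.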
# Marburg entry inh: inhibitors of Marburg virus binding or cell entry; Marburg virus pseudotyped entry inhibition, cell reporter; Potency, µM (series often up to 37.8 µM), inactives show at the highest dose activity change, negative = inhibition, hits mostly inhibitors; 1.8% of 300,000 active; AID 540276; calls by dose curve; tested in HEK293 cells; also: potency is read from the fitted curve at half-maximal effect
# HCMV inh: blocks human cytomegalovirus replication; HFF cells, HCMV-luciferase reporter, 72 h; active compounds read low; activity change, negative = inhibition, % at 57.5 µM; 4.5% of 410,000 active; in the data active = activity change below about -60%; inconclusive = no clear call, values can overlap the other calls; inactive = above about -39%
#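 Luciferase read-out from HCMV-luciferase-infected HFFs (MOI 1 PFU/cell) 72 h post infection at 37C; compounds added after 16 h cell attachment; activity normalized between buffer-only basal and Salinomycin (10uM) inhibitor controls.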
# * = called active by the depositor; i = inactive; ? = inconclusive; nt = not tested or not shown; [ ] = another dose, or the depositor's remark. An excerpt weighted towards active compounds, which were near 14% of everything screened. Unless noted, calls follow the shape of the dose curve; as a rule, active = well fitted inhibition curve with a large enough effect; inconclusive = small, poorly fitted or top-dose-only effect, or another doubt; inactive = no such curve, though single readings can be large or run the other way. % is scaled to controls: 0 for no effect and ±100 for the full control effect.
SMILES,HCV inh,LASV entry inh,Pf growth 96h,Pf growth 48h,Marburg entry inh,HCMV inh
c1ccc(C2=Nn3c(nnc3-c3n[nH]c4c3CCC4)SC2)cc1,?,-38.7%,?,nt,1.5%,189.8
O=C1c2cccnc2-c2ncccc21,15.4%,3.1%,?,-7.1%,2.3%,-23.7
CCNc1nc(N)nc(Oc2ccc(OCC(=O)OC)nn2)n1,nt,22.6%[46.1 µM],nt,nt,1.4%[46.1 µM],-29.0
CCCCn1nc(C(=O)N[C@@H](CCSC)c2nc3ccccc3[nH]2)c2ccccc2c1=O,?,0.4%,11.7µM*,?,?,-17.2
Cc1c(C(=O)NCc2ccccc2C(F)(F)F)sc(=O)n1Cc1ccccc1C#N,nt,nt,nt,nt,nt,-62.3*
COC(=O)c1ccc(CSc2nc3c(cnn3-c3ccc(F)cc3)c(=O)[nH]2)o1,-7.2%,-1.1%,?,13.2%,4.1%,35.2
COc1ccc(COC(=O)C2=C(C)NC(=O)NC2c2ccc(F)cc2)cc1 (stereo not drawn),?,?,2.94µM*,?,?,-75.2*
CCOc1ncccc1C(=O)N1CCN(c2cccc(C)c2C)CC1,?,?,?,20.8%,?,-96.0*
Cn1cc(SCC(=O)N2CCN(c3ccccc3)CC2)c2ccccc21,?,nt,?,nt,nt,-84.4*
COc1ccccc1C(=O)NC(=O)CSc1nncn1C,8.5%,19.7%,19.1%,?,0.9%,-10.9
CCC(=O)N1CCc2cc(S(=O)(=O)NCCN3CCC(C)CC3)ccc21,-8.7%,1.7%,1.65µM*,nt,?,1.2
Cc1ccc(Cl)c(NC(=O)COC(=O)c2ccccc2C(=O)c2ccc(Cl)c([N+](=O)[O-])c2)c1Cl,?,13µM*,-23.5%,-28.9%,4.61µM*,-101.6*
NS(=O)(=O)c1cccc(NC(=O)CSc2nc3ccccc3c(=O)n2CCCN2CCOCC2)c1,12.1%,?,-26.6%,-4.9%,-12.7%,-14.1
CCn1c(SC(C)C(=O)NCC2CCCO2)nc2scc(-c3ccccc3)c2c1=O (stereo not drawn),?,10.6%,2.94µM*,7.38µM*,?,?
O=C(Nc1ccc(Cl)c(S(=O)(=O)N2CCCC2)c1)c1cc(=O)[nH]c2ccccc12,?,nt,nt,nt,nt,0.1
O=C(CSc1nc(-c2ccco2)cc(C(F)(F)F)n1)Nc1ccc(C(=O)N2CCOCC2)cc1,10µM*,-11.2%,-13.5%,?,?,-8.4
CC(C)(C)NC(=O)NC(=O)C[n+]1ccc(Cc2ccc([N+](=O)[O-])cc2)cc1,5.7%,nt,?,9.28µM*,nt,?
Cc1ccc(NC(=O)Cn2c(=O)n(Cc3ccc4c(c3)OCO4)c(=O)c3ccc(C(=O)NC4CCCCC4)cc32)c(C)c1,nt,19.8%[46.1 µM],nt,nt,-14.9%[46.1 µM],12.2
Cc1ccc(NC(=O)CNc2cccc(S(=O)(=O)N3CCCCC3)c2)cc1F,?,-21.0%,?,?,?,-35.1
Cc1cc(C)c(S(C)(=O)=O)c(S(=O)(=O)c2ccc(Cl)cc2)n1,15.8%,-0.8%,?,-24.5%,-11.1%,-98.0*
Cn1cccc1C(=S)N=P(C1CCCCC1)(N1CCOCC1)N1CCOCC1,18.1%,16.3%,8.28µM*,nt,1.3%,-23.7
CCOc1ccc(C2=Nn3c(nnc3-c3ccccc3)SC2)cc1Cl,-16.4%,2.9%,nt,7.6%,?,-102.0*
O=C(NCCc1cccs1)C12CN(Cc3ccccc3)CC1C(c1cccc([N+](=O)[O-])c1)=NO2 (stereo not drawn),?,nt,?,8.28µM*,3.9%,-37.8
CC1=C(C(=O)OCC2CCCCC2)C(c2ccc(F)cc2F)CC(=O)N1 (stereo not drawn),nt,-2.9%[46.1 µM],nt,nt,?,-104.9*
COCCCNc1nc(-c2ccncc2)nc2ccccc12,11.2µM*,-19.9%,40.3%,?,?,13.9
SMILES,HCV inh,LASV entry inh,Pf growth 96h,Pf growth 48h,Marburg entry inh,HCMV inh
Cc1cccc(C)c1NC(=O)C1(C)CSCC(=O)N1C1CCN(Cc2ccccc2)CC1 (stereo not drawn),nt,nt,nt,nt,nt,-68.3*
CC(=O)Nc1ccc2nc(-c3ccncc3)[nH]c2c1,11.4%,-5.8%,-1.8%,nt,-2.3%,48.9
COC(=O)C[C@H]1C=C[C@@H](NC(=O)c2ccncc2)[C@@H](CO)O1,nt,nt,nt,nt,nt,-14.0
CCN(CC)CCCN(C(=O)c1ccccc1C)c1nc(-c2ccc(OC)cc2)cs1,-30.0%,nt,-22.7%,?,nt,59.5
Cc1ccc(Cl)cc1Nc1nn2c(=O)c3ccc(C(=O)NCc4cccs4)cc3nc2s1,nt,-27.3%[46.1 µM],nt,nt,nt,-98.3*
CN(C)S(=O)(=O)c1cccc(NC(=O)c2ccc(S(=O)(=O)N3CCCCC3)cc2)c1,?,-3.1%,?,?,?,-22.2
Cc1ccc(S(=O)(=O)NCC(=O)OCC(=O)c2cccs2)cc1,18.7%,0.1%,13.1µM*,-2.5%,-13.8%,-0.1
COc1ccccc1CNCc1ccc(OC)c(OC)c1OC,1.7%,2.4%,10.4µM*,-28.1%,-44.5%,13.1
CCC(NCc1cccnc1)c1ccc(OC)c(OC)c1 (stereo not drawn),20.4%,nt,nt,nt,nt,-0.3
COc1ccc(CCNc2nc3cc(OC)c(OC)cc3c3nc(-c4ccccc4)nn23)cc1OC,nt,nt,nt,nt,11.7%[46.1 µM],-14.0
CC(=O)Nc1ccc(C2=NN(C)C(=NCc3ccccc3)SC2)cc1,-24.6%,?,11.7µM*,?,?,21.7
CCN(C[C@H]1N[C@@](Cc2ccccc2)(C(=O)OC)[C@H]2C(=O)N(Cc3ccccc3)C(=O)[C@@H]12)S(=O)(=O)c1ccc(C)cc1,7.08µM*,nt,nt,nt,nt,-11.3
COc1cccc(O)c1CN1CCC(C(=O)Nc2ccc(Oc3cccnc3)cc2)CC1,?,-26.3%,11.4%,?,11.2µM*,?
COc1ccc(C=C(C#N)c2ccc(OC)cc2)cc1,?,?,nt,nt,7.94µM*,-16.0
Cc1ccccc1C1(O)c2ccccc2-c2ccccc21,nt,nt,nt,nt,nt,-19.4
O=C1NC2(CCCCC2)N(C(=O)c2ccccc2)C2=C1CCCC2,3.16µM*,nt,?,-7.4%,nt,?
CCOc1ccc(CNS(=O)(=O)c2ccc3c(c2)CC(C)N3C(C)=O)cc1OC (stereo not drawn),nt,-4.6%[46.1 µM],nt,nt,nt,-25.5
Cc1ccc(NC(=O)CN(C)C(=O)CSc2ccccc2F)cc1,-16.3%,-24.1%,nt,nt,24.5%,19.8
COc1ccc2[nH]c(-c3ccc(C)cc3)cc(=O)c2c1,-8.0%,4.11µM*,-61.9%,35.2%,?,nt
O=C(c1cc(-c2ccccc2O)on1)N1CCCCC1,nt,?,nt,nt,?,44.3
CCOC(=O)c1c(-c2ccccc2)oc2cc(CN(C)C)c(O)c(CN(C)C)c12,10µM*,?,nt,nt,?,-105.6*
